# In PubChem BioAssay AID1159580 (chemical genetic matrix, 2015):
# Screen size: about 5,500 compounds; about 2,000 (36%) were called active. Another 18% or so got no clear call; they are omitted. This is one part of the list. Values without a mark were called inactive. Rule as the data show it: active = normalized growth mostly below about 0.91 (no sharp cut-off); inconclusive = no clear call, values can overlap the other calls; inactive = mostly above about 0.92.
# Assay: chemical genetic growth profiling, strain panel (AID 1159580);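 also: tested at 20 µM; growth read once vehicle control cultures reached saturation at 30 °C; 1 = growth at the plate median or of vehicle wells; lower values mean less growth of the strain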
# Conditions: growth OD
# [1] = S. cerevisiae deletion strains, locus YAL013W, strain DEP1, hits give low values
# [2] = S. cerevisiae deletion strains, locus YAL040C, strain CLN3, hits give low values
# [3] = S. cerevisiae deletion strains, locus YCL061C, strain MRC1 (second series), hits give low values
# [4] = S. cerevisiae deletion strains, locus YDR150W, strain NUM1, hits give low values
# [5] = S. cerevisiae deletion strains, locus YDR363W, strain ESC2, hits give low values
# [6] = S. cerevisiae deletion strains, locus YER002W, strain NOP16, hits give low values
# [7] = S. cerevisiae deletion strains, locus YGR078C, strain PAC10, hits give low values
# [8] = S. cerevisiae deletion strains, locus YJR075W, strain HOC1, hits give low values
# [9] = S. cerevisiae deletion strains, locus YMR307W, strain GAS1, hits give low values
# [10] = S. cerevisiae deletion strains, locus YNL153C, strain GIM3, hits give low values
# [11] = S. cerevisiae deletion strains, locus YNL175C, strain NOP13, hits give low values
# [12] = S. cerevisiae deletion strains, locus YNL197C, strain WHI3, hits give low values
# [13] = S. cerevisiae deletion strains, locus YNL224C, strain SQS1, hits give low values
# [14] = S. cerevisiae deletion strains, locus YOR083W, strain WHI5 (second series), hits give low values
# [15] = S. cerevisiae deletion strains, locus YPL055C, strain LGE1, hits give low values
# [16] = S. cerevisiae deletion strains, locus YPL241C, strain CIN2, hits give low values
# [17] = S. cerevisiae deletion strains, locus YMR263W, strain SAP30, hits give low values
# [18] = S. cerevisiae deletion strains, locus YNL322C, strain KRE1, hits give low values
# [19] = S. cerevisiae deletion strains, locus YDL101C, strain DUN1, hits give low values
# [20] = S. cerevisiae deletion strains, locus YHR030C, strain SLT2, hits give low values
smiles,measurement,setting,value
CCCn1cnc2c1c(=O)n(CCCCC(C)=O)c(=O)n2C,normalized growth,[1],1.01
same,normalized growth,[2],0.997
same,normalized growth,[3],1.01
same,normalized growth,[4],1.01
same,normalized growth,[5],0.961
same,normalized growth,[6],1.02
same,normalized growth,[7],1.01
same,normalized growth,[8],1.02
same,normalized growth,[9],1.01
same,normalized growth,[10],1.04
same,normalized growth,[11],1.01
same,normalized growth,[12],0.996
same,normalized growth,[13],1.01
same,normalized growth,[14],1.01
same,normalized growth,[15],1.02
same,normalized growth,[16],1.01
COC[C@H]1OC(=O)c2coc3c2[C@@]1(C)C1=C(C3=O)C2CCC(=O)[C@@]2(C)C[C@H]1OC(C)=O (stereo partly specified),normalized growth,[2],0.0731 (active)
same,normalized growth,[3],0.141 (active)
same,normalized growth,[4],0.136 (active)
same,normalized growth,[5],0.206 (active)
same,normalized growth,[6],0.0648 (active)
same,normalized growth,[7],0.994
same,normalized growth,"S. cerevisiae deletion strains, locus YGR229C, strain SMI1, hits give low values",0.0613 (active)
same,normalized growth,[17],0.0519 (active)
same,normalized growth,[9],0.0665 (active)
same,normalized growth,"S. cerevisiae deletion strains, locus YNL128W, strain TEP1, hits give low values",0.143 (active)
same,normalized growth,[10],0.101 (active)
same,normalized growth,[11],1
same,normalized growth,[12],0.0727 (active)
same,normalized growth,[13],0.0711 (active)
same,normalized growth,[18],0.33 (active)
same,normalized growth,[14],0.359 (active)
same,normalized growth,[15],0.119 (active)
O=C1CSC(c2cccnc2)N1c1ccc(C2CCCCC2)cc1 (stereo unspecified),normalized growth,[1],1
same,normalized growth,"S. cerevisiae deletion strains, locus YBR229C, strain ROT2, hits give low values",1.01
same,normalized growth,[19],1.03
same,normalized growth,"S. cerevisiae deletion strains, locus YDL134C, strain PPH21, hits give low values",0.941
same,normalized growth,[4],1.05
same,normalized growth,"S. cerevisiae deletion strains, locus YEL061C, strain CIN8, hits give low values",0.999
same,normalized growth,[7],1.01
same,normalized growth,[20],1.28
same,normalized growth,"S. cerevisiae deletion strains, locus YHR087W, strain rtc3, hits give low values",1.02
same,normalized growth,"S. cerevisiae deletion strains, locus YJR043C, strain POL32, hits give low values",1.02
same,normalized growth,[8],0.941
same,normalized growth,"S. cerevisiae deletion strains, locus YKL190W, strain CNB1, hits give low values",0.945
same,normalized growth,"S. cerevisiae deletion strains, locus YLR039C, strain RIC1, hits give low values",0.926
same,normalized growth,"S. cerevisiae deletion strains, locus YLR058C, strain SHM2 (second series), hits give low values",0.991
same,normalized growth,"S. cerevisiae deletion strains, locus YLR085C, strain ARP6, hits give low values",0.917
same,normalized growth,"S. cerevisiae deletion strains, locus YLR262C, strain YPT6, hits give low values",0.888
same,normalized growth,"S. cerevisiae deletion strains, locus YML094W, strain GIM5, hits give low values",1.07
same,normalized growth,"S. cerevisiae deletion strains, locus YMR219W, strain ESC1, hits give low values",1.02
same,normalized growth,[17],1.06
same,normalized growth,[10],1.01
same,normalized growth,"S. cerevisiae deletion strains, locus YNL298W, strain CLA4 (second series), hits give low values",0.951
same,normalized growth,[18],1
same,normalized growth,"S. cerevisiae deletion strains, locus YNR030W, strain Alg12, hits give low values",0.963
same,normalized growth,[15],1.04
same,normalized growth,[16],1.09
same,normalized growth,"S. cerevisiae deletion strains, locus YPR135W, strain CTF4, hits give low values",0.832
same,normalized growth,"S. cerevisiae strains, strain wild type, hits give low values",0.96
CC1SC(c2cccnc2)N(c2ccc(F)cc2F)C1=O (stereo unspecified),normalized growth,"S. cerevisiae deletion strains, locus YAR019C, strain CDC15, hits give low values",1
same,normalized growth,"S. cerevisiae deletion strains, locus YBL105C, strain PKC1, hits give low values",0.987
same,normalized growth,"S. cerevisiae deletion strains, locus YBR135W, strain CKS1, hits give low values",0.982
same,normalized growth,"S. cerevisiae deletion strains, locus YBR136W, strain MEC1, hits give low values",0.99
same,normalized growth,"S. cerevisiae deletion strains, locus YBR160W, strain CDC28, hits give low values",0.983
same,normalized growth,"S. cerevisiae deletion strains, locus YDL017W, strain CDC7, hits give low values",0.985
same,normalized growth,"S. cerevisiae deletion strains, locus YDL028C, strain MPS1, hits give low values",0.994
same,normalized growth,[19],0.985
same,normalized growth,"S. cerevisiae deletion strains, locus YDL108W, strain KIN28, hits give low values",1
same,normalized growth,"S. cerevisiae deletion strains, locus YDL132W, strain cdc53, hits give low values",0.981
same,normalized growth,"S. cerevisiae deletion strains, locus YDL214C, strain PRR2, hits give low values",1.01
same,normalized growth,"S. cerevisiae deletion strains, locus YDR052C, strain DBF4, hits give low values",0.981
same,normalized growth,"S. cerevisiae deletion strains, locus YDR054C, strain cdc34, hits give low values",0.981
same,normalized growth,"S. cerevisiae deletion strains, locus YDR226W, strain ADK1, hits give low values",0.974
same,normalized growth,"S. cerevisiae deletion strains, locus YDR477W, strain SNF1, hits give low values",0.981
same,normalized growth,"S. cerevisiae deletion strains, locus YER123W, strain YCK3, hits give low values",0.942
same,normalized growth,"S. cerevisiae deletion strains, locus YER133W, strain GLC7, hits give low values",0.99
same,normalized growth,"S. cerevisiae deletion strains, locus YFL009W, strain cdc4, hits give low values",0.981
same,normalized growth,"S. cerevisiae deletion strains, locus YFL029C, strain CAK1, hits give low values",0.997
same,normalized growth,"S. cerevisiae deletion strains, locus YFR003C, strain YPI1, hits give low values",0.991
same,normalized growth,"S. cerevisiae deletion strains, locus YFR019W, strain FAB1, hits give low values",0.933
same,normalized growth,"S. cerevisiae deletion strains, locus YFR028C, strain CDC14, hits give low values",0.979
same,normalized growth,"S. cerevisiae deletion strains, locus YGR040W, strain KSS1, hits give low values",0.974
same,normalized growth,"S. cerevisiae deletion strains, locus YGR052W, strain FMP48, hits give low values",0.931
same,normalized growth,"S. cerevisiae deletion strains, locus YGR092W, strain DBF2, hits give low values",0.965
same,normalized growth,[20],1.01
same,normalized growth,"S. cerevisiae deletion strains, locus YHR079C, strain IRE1, hits give low values",0.972
same,normalized growth,"S. cerevisiae deletion strains, locus YHR082C, strain KSP1, hits give low values",0.925
same,normalized growth,"S. cerevisiae deletion strains, locus YHR205W, strain SCH9, hits give low values",1
same,normalized growth,"S. cerevisiae deletion strains, locus YIL147C, strain SLN1, hits give low values",0.992
same,normalized growth,"S. cerevisiae deletion strains, locus YJL095W, strain BCK1, hits give low values",0.946
same,normalized growth,"S. cerevisiae deletion strains, locus YJL128C, strain PBS2, hits give low values",0.988
same,normalized growth,"S. cerevisiae deletion strains, locus YJL157C, strain FAR1, hits give low values",1
same,normalized growth,"S. cerevisiae deletion strains, locus YJR016C, strain ILV3, hits give low values",0.986
same,normalized growth,"S. cerevisiae deletion strains, locus YJR066W, strain TOR1 (second series), hits give low values",0.966
same,normalized growth,"S. cerevisiae deletion strains, locus YJR066W, strain TOR1, hits give low values",0.82
same,normalized growth,"S. cerevisiae deletion strains, locus YKL048C, strain ELM1, hits give low values",1
same,normalized growth,"S. cerevisiae deletion strains, locus YKL067W, strain YNK1, hits give low values",1.02
same,normalized growth,"S. cerevisiae deletion strains, locus YKL101W, strain HSL1, hits give low values",1.02
same,normalized growth,"S. cerevisiae deletion strains, locus YKL193C, strain SDS22, hits give low values",0.973
same,normalized growth,"S. cerevisiae deletion strains, locus YKL203C, strain TOR2, hits give low values",0.965
same,normalized growth,"S. cerevisiae deletion strains, locus YLR113W, strain HOG1, hits give low values",0.957
same,normalized growth,"S. cerevisiae deletion strains, locus YLR133W, strain CKI1, hits give low values",1.01
same,normalized growth,"S. cerevisiae deletion strains, locus YLR403W, strain SFP1, hits give low values",0.976
same,normalized growth,"S. cerevisiae deletion strains, locus YML070W, strain DAK1, hits give low values",1.02
same,normalized growth,"S. cerevisiae deletion strains, locus YMR001C, strain CDC5, hits give low values",0.984
same,normalized growth,"S. cerevisiae deletion strains, locus YMR205C, strain PFK2 (second series), hits give low values",1.02
same,normalized growth,"S. cerevisiae deletion strains, locus YMR277W, strain FCP1, hits give low values",0.978
same,normalized growth,"S. cerevisiae deletion strains, locus YNL006W, strain LST8, hits give low values",0.986
same,normalized growth,"S. cerevisiae deletion strains, locus YNL020C, strain ARK1, hits give low values",1.01
same,normalized growth,"S. cerevisiae deletion strains, locus YNL161W, strain CBK1, hits give low values",0.976
same,normalized growth,"S. cerevisiae deletion strains, locus YNL183C, strain NPR1, hits give low values",0.968
same,normalized growth,"S. cerevisiae deletion strains, locus YNL207W, strain RIO2, hits give low values",0.975
same,normalized growth,"S. cerevisiae deletion strains, locus YNL222W, strain SSU72, hits give low values",0.983
same,normalized growth,"S. cerevisiae deletion strains, locus YNL307C, strain MCK1 (second series), hits give low values",1
same,normalized growth,"S. cerevisiae deletion strains, locus YOL078W, strain AVO1, hits give low values",0.976
same,normalized growth,"S. cerevisiae deletion strains, locus YOL136C, strain PFK27, hits give low values",1.03
same,normalized growth,"S. cerevisiae deletion strains, locus YOR061W, strain CKA2, hits give low values",0.995
same,normalized growth,"S. cerevisiae deletion strains, locus YOR119C, strain RIO1, hits give low values",0.833
same,normalized growth,"S. cerevisiae deletion strains, locus YOR231W, strain MKK1, hits give low values",0.936
same,normalized growth,"S. cerevisiae deletion strains, locus YOR329C, strain SCD5, hits give low values",0.979
same,normalized growth,"S. cerevisiae deletion strains, locus YPL031C, strain PHO85, hits give low values",0.981
same,normalized growth,"S. cerevisiae deletion strains, locus YPL153C, strain RAD53, hits give low values",0.968
same,normalized growth,"S. cerevisiae deletion strains, locus YPL204W, strain HRR25, hits give low values",0.972
same,normalized growth,"S. cerevisiae deletion strains, locus YPL209C, strain IPL1, hits give low values",0.979
same,normalized growth,"S. cerevisiae deletion strains, locus YPL256C, strain CLN2, hits give low values",0.954
same,normalized growth,"S. cerevisiae deletion strains, locus YPR025C, strain CCL1, hits give low values",0.984
same,normalized growth,"S. cerevisiae deletion strains, locus YPR106W, strain ISR1, hits give low values",1
same,normalized growth,"S. cerevisiae deletion strains, locus YPR111W, strain DBF20, hits give low values",0.998
same,normalized growth,"S. cerevisiae deletion strains, strain NNK1, hits give low values",0.992
same,normalized growth,"S. cerevisiae deletion strains, strain TSCII, hits give low values",0.985
